# Data as given in publication PMC7862700, “An all-to-all approach to the identification of sequence-specific readers for epigenetic DNA modifications on cytosine”.
# Tests used:
# Experiment in all cases: DAPPL (digital affinity profiling via proximity ligation, sequencing); 10 mM Tris-HCl pH 7.5, 50 mM NaCl, 1 mM DTT, 4% glycerol, room temperature, 30 min; GST-TFs on glutathione beads, 16-mer random dsDNA library, 0.1% formaldehyde crosslink after washing; high values mean tight binding
# Conditions in all cases: protein: recombinant; tags: N-terminal GST; dsDNA, one strand shown
# [1] = biological target: T1, FLI1 (Homo sapiens, UniProt Q01543 1-452)
# T1 sequence: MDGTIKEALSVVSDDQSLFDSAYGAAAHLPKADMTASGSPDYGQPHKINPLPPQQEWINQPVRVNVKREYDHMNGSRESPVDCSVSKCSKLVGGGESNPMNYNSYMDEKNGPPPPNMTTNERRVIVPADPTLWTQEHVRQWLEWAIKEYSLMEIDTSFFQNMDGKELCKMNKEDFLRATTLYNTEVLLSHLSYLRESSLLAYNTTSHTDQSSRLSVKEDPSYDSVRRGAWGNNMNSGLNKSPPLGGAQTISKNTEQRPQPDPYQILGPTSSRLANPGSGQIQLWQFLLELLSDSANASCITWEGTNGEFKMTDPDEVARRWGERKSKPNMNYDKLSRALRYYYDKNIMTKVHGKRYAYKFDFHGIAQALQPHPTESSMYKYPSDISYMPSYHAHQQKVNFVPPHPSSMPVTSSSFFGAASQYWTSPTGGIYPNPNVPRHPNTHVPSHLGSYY
# Summary of the method: (§1)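 Human transcription factors fused to GST were expressed in yeast, captured on glutathione beads, given DNA barcodes and pooled with a GST-only negative control. Pools were incubated with 200 nmole of a 16-mer random double-stranded DNA library in Tris/NaCl/DTT/glycerol buffer at room temperature for 30 min. They were then washed, crosslinked with 0.1% formaldehyde, proximity-ligated (BsaI/T4 ligase, 1 h, 37 °C), PCR-amplified and sequenced on an Illumina NextSeq500. Binding signal is each 6-mer's read frequency for a factor divided by its frequency for the GST control.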
# [2] = biological target: T2, ELK1 (Homo sapiens, UniProt P19419 1-428)
# T2 sequence: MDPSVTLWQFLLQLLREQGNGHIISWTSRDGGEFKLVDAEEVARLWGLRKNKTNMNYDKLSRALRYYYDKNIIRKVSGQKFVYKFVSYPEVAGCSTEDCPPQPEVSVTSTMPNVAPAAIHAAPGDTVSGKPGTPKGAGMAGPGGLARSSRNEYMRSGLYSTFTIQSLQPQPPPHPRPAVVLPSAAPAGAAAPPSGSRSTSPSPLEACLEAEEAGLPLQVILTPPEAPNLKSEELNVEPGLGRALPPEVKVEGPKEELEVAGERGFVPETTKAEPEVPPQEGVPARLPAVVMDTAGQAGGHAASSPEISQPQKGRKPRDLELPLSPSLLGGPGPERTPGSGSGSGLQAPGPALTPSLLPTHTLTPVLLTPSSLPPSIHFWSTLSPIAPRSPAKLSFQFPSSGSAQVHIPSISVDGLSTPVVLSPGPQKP
# Summary of the method: as §1
# [3] = biological target: T3, GABPA (Homo sapiens, UniProt Q06546 1-454)
# T3 sequence: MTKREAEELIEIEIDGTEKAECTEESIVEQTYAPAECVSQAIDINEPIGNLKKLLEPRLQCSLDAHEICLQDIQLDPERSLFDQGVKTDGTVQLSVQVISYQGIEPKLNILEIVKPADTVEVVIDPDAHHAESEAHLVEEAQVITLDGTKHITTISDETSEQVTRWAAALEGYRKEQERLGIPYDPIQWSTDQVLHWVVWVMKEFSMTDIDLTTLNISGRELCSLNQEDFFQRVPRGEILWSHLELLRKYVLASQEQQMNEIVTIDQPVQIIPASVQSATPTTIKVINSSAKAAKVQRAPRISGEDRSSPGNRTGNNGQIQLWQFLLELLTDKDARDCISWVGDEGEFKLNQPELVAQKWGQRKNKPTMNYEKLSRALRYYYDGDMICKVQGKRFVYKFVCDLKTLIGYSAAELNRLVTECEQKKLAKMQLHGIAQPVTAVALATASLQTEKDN
# Summary of the method: as §1
# [4] = biological target: T4, ERG (Homo sapiens, UniProt P11308 1-479)
# T4 sequence: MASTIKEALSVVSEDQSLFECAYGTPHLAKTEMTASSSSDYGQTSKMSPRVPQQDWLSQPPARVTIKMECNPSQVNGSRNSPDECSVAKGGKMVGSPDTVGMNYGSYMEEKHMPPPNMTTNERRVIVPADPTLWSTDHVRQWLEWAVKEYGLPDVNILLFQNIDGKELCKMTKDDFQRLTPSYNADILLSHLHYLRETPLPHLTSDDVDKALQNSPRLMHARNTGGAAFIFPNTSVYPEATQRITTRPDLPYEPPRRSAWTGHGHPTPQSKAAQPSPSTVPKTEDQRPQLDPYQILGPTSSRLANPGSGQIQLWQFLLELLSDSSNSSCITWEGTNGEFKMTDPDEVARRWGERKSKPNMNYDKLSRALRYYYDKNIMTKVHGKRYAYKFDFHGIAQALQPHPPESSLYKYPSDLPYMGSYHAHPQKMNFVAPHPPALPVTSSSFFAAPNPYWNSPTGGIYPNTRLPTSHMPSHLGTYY
# Summary of the method: as §1
# [5] = biological target: ELF1 (Homo sapiens, UniProt P32519 1-619)
# Summary of the method: as §1
# [6] = biological target: T5, EHF (Homo sapiens, UniProt Q9NZC4 1-300)
# T5 sequence: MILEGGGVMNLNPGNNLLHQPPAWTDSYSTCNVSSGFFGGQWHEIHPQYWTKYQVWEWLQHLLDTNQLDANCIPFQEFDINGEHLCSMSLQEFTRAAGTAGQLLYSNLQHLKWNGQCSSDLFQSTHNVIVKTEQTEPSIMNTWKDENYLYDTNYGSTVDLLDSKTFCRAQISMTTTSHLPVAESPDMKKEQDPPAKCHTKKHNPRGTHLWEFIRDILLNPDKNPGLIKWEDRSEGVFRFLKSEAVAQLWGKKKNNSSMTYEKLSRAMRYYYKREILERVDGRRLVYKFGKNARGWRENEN
# Summary of the method: as §1
# [7] = biological target: SPI1 (Homo sapiens, UniProt P17947 1-270)
# Summary of the method: as §1
# [8] = biological target: SPIB (Homo sapiens, UniProt Q01892 1-262)
# Summary of the method: as §1
# [9] = biological target: T6, ELK3 (Homo sapiens, UniProt P41970 1-407)
# T6 sequence: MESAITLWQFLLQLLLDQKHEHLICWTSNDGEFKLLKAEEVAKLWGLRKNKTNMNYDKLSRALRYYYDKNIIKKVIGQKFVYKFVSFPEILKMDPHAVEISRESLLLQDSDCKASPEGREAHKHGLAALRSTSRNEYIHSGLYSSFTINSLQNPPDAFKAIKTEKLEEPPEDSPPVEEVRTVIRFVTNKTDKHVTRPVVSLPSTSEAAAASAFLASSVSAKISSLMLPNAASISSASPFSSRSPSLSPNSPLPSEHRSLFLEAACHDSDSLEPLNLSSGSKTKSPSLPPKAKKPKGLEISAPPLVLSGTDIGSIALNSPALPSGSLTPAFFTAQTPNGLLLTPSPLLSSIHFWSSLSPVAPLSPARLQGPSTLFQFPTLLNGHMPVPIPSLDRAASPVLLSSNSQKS
# Summary of the method: as §1
# Sequence of SPIB (Q01892 whole entry): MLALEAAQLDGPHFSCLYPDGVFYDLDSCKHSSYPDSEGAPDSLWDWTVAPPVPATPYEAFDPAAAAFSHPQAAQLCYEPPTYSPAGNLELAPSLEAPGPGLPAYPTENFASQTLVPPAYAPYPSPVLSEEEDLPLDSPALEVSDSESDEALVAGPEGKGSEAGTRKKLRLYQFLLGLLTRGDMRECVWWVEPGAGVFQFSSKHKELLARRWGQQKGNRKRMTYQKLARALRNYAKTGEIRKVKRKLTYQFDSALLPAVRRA
# Sequence of ELF1 (P32519 whole entry): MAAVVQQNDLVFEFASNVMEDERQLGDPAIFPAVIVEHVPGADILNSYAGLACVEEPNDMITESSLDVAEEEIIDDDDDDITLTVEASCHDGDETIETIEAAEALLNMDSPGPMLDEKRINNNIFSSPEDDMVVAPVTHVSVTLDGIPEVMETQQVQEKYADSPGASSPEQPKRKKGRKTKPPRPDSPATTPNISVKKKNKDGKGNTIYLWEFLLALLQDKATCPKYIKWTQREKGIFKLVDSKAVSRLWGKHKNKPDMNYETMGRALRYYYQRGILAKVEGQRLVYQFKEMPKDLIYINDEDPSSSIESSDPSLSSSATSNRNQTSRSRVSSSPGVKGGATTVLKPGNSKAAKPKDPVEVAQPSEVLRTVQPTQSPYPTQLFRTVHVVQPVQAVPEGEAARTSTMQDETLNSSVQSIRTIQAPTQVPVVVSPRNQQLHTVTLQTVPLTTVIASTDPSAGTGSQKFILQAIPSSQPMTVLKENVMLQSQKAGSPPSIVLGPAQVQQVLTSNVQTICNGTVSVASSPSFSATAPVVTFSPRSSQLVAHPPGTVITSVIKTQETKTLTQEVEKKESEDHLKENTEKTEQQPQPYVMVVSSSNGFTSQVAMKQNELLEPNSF
sequence,measurement,setting,value
TCCGGC,binding signal,[1],"2.29 fold enrichment (6-mer frequency, TF over GST control)"
same,binding signal,[2],"2.4 fold enrichment (6-mer frequency, TF over GST control)"
same,binding signal,[3],"2.12 fold enrichment (6-mer frequency, TF over GST control)"
same,binding signal,[4],"2.58 fold enrichment (6-mer frequency, TF over GST control)"
same,binding signal,[5],"2 fold enrichment (6-mer frequency, TF over GST control)"
same,binding signal,[6],"2.18 fold enrichment (6-mer frequency, TF over GST control)"
same,binding signal,[7],"2.19 fold enrichment (6-mer frequency, TF over GST control)"
same,binding signal,[8],"2.42 fold enrichment (6-mer frequency, TF over GST control)"
same,binding signal,[9],"2.45 fold enrichment (6-mer frequency, TF over GST control)"
